# Compounds with a hit are over-represented: about 2.1% of the library has one in this group of screens.
# EP2 antag = human EP2 receptor antagonists, primary screen, TR-FRET cAMP, C6 glioma cells | C6 glioma cells expressing human EP2; cells stimulated with saturating PGE2 | inhibition, % at 25 µM | Prostaglandin E2 receptor EP2 subtype (Homo sapiens), P43116 | actives 0.52% (n = 260,000);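 active = percent inhibition above 40 after rounding to a whole number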;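 also: rat C6 glioma host cells with rolipram phosphodiesterase inhibitor present; the protocol text gives 20 µM as final concentration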
# EP2 modulator = EP2 receptor modulators, cAMP readout, primary screen, cell-based, HTRF cAMP, PGE2 stimulation | actives 0.83% (n = 260,000) | EP2-expressing cells, cAMP HTRF FRET, PGE2 co-stimulation | AID 940, 2007 | induction, % at 25 µM;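 active = compounds whose cAMP rise, as percent of the full-agonist control response, exceeds 60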;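 also: rat C6 glioma line stably carrying human EP2 under a CMV promoter; the protocol text gives 20 µM as final concentration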
# CHT PAM = CHT positive allosteric modulators, primary screen, cell-based, membrane potential dye, choline EC20; High affinity choline transporter 1 (Homo sapiens), Q9GZV3; CHT-expressing cells; stronger effect = higher value; LV-AA mutant CHT in HEK293 cells; B-score at 10 µM; actives 0.49% (n = 310,000); AID 488977, 2010;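 active = initial fluorescence not abnormally high and integrated response B-score, plate-corrected, over 3 SD above library mean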
# Target sequence (Q9GZV3 whole entry, looked up): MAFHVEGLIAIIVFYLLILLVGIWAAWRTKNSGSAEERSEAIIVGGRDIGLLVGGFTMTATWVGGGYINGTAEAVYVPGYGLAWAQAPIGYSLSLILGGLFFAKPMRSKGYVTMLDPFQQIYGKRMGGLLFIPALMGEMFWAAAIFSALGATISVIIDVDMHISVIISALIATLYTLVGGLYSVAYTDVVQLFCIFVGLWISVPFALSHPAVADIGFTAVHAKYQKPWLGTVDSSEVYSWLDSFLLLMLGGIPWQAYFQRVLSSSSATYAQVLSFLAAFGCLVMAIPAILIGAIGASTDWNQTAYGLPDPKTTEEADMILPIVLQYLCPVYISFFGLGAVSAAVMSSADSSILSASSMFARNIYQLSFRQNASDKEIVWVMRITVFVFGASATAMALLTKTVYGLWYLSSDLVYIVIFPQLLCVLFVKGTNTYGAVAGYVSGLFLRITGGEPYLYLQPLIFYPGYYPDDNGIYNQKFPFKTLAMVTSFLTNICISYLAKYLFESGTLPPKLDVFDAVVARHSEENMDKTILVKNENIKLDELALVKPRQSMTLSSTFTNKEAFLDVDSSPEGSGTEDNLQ
# CHT inh = inhibitors of human choline transporter CHT | AID 488975, 2010 | CHT-expressing cells, membrane potential dye, choline response; stronger effect = lower value | High affinity choline transporter 1 (Homo sapiens), Q9GZV3 | actives 0.86% (n = 310,000) | B-score at 10 µM;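 active = B-score over 3 SD under the library average, and starting fluorescence ratio not unusually high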;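 also: choline stimulus applied at its EC90 after an EC20 pre-addition; B-score computed on integrated fluorescence ratio after choline addition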
# EP2 cAMP induct = cAMP induction in EP2, EP4, beta2-AR and parental cells, confirmation, counter-screen for EP2 modulator project, cell-based, five parallel assays, C6 glioma, HEK293 | shares compounds with EP2 modulator | cAMP HTRF induction; plus low (about EC15) PGE2 agonist | calls only at 20 µM (by protocol) | actives 47% (n = 1,300) | AID 1080, 2008;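 active = cAMP induction above 50% in the main assay while under 30% in all four parallel counter assays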;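 also: rat C6 glioma cells stably expressing human EP2 receptor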
# Numbers stand for hits; i = inactive; nt = no result shown; + = active, no number; ! = repeats disagree.
SMILES,EP2 antag,EP2 modulator,CHT PAM,CHT inh,EP2 cAMP induct
CSc1nc2ccsc2c(=O)n1-c1ccccc1,i,i,i,i,nt
c1ccc(-c2noc(-c3ccccc3-c3ccccc3)n2)cc1,i,i,i,i,+
COCCn1nnnc1C(c1cc2cccc(C)c2[nH]c1=O)N1CCN(c2ccc(OC)cc2)CC1 (configuration not stated),i,i,nt,nt,nt
N/C(CSc1nc(-c2ccccc2)c(-c2ccccc2)o1)=N\O,i,67,i,i,+
CC1(C)CC(=O)C2=C(C1)OC(N)=C(C#N)C2c1ccc(-c2ccc(Cl)c(Cl)c2)o1 (configuration not stated),i,i,nt,nt,nt
CCCSc1nc(N2CCCC2)c2c(c1C#N)CC(C)(C)OC2,i,66,i,i,+
COc1cccc(NC2c3ccccc3C(=O)N2Cc2ccco2)c1 (configuration not stated),i,i,i,i,nt
Cc1ccc(C(O)CN2CCC3(CC2)CC(O)c2cc(F)ccc2O3)cc1 (configuration not stated),i,i,nt,nt,nt
COc1cc(OC)c(OC)cc1CN1CCN(CC2CC=CCC2)CC1 (configuration not stated),i,i,nt,nt,nt
C=CCSc1nc2ccccc2c(=O)n1Cc1ccccc1,i,72,i,i,+
Cc1ccc(-c2nn(C)c(=O)c3ccccc23)cc1CNS(C)(=O)=O,i,i,i,i,nt
Cc1cc(C)c(S(=O)(=O)N(C)CC(=O)N2CCC(C)CC2)c(C)c1,i,i,nt,nt,nt
CC1(C)Cc2c(C#N)c(NCc3ccco3)nc(-c3ccco3)c2CO1,i,i,i,i,nt
CCOc1ccc2[nH]c(=O)c(CN(Cc3cccs3)C(CC)c3nnnn3C(C)(C)CC)cc2c1 (configuration not stated),i,i,nt,nt,nt
CC1(c2ccccc2)CC(c2ccccc2)=Nc2nonc2N1 (configuration not stated),i,i,i,i,nt
CCCc1cc(-c2nc(N)ncc2-c2ccc3c(c2)OCCCO3)c(O)cc1OC,i,88,i,i,+
CCOc1ccc(OCC)c(NC(=O)CN2CCC(n3nnc4cc(F)ccc43)CC2)c1,i,i,nt,nt,nt
CCCc1cc(=O)n2[nH]c(-c3ccco3)nc2n1,i,i,i,i,nt
CCN(Cc1ccccc1)C(c1cc2cc(C)cc(C)c2[nH]c1=O)c1nnnn1CCOC (configuration not stated),i,73!,i,i,i
CC1CCN(c2ccccc2NC(=O)c2ccc(C#N)cc2F)CC1,i,i,i,i,+
COc1ccc(N2CCN(C(c3cc(OC)ccc3OC)c3nnnn3C3CCCCC3)CC2)cc1 (configuration not stated),i,i,nt,nt,nt
Cc1ccc(O)c(C2=Nc3ccccc3N=C(c3cccs3)C2)c1,i,69,i,i,i
COc1cccc(C2(NC(=O)c3ccc4c(c3)OCO4)CCCC2)c1,i,i,nt,nt,nt
Cc1cccc(Oc2sc(C(=O)c3ccccc3)c(N)c2C#N)c1,i,72,i,i,i
COC(=O)[C@]1(CC(C)C)N[C@H](c2ccc(SC3CCCCC3)c(OC)c2)[C@@H]2C(=O)N(C)C(=O)[C@@H]21,nt,nt,i,i,nt
SMILES,EP2 antag,EP2 modulator,CHT PAM,CHT inh,EP2 cAMP induct
CCn1c(SCC(=O)Nc2nc(C)cs2)nnc1-c1cccs1,i,i,nt,nt,nt
C=CCOc1ccccc1CNc1ccc2c(c1)OCCO2,i,i,i,i,nt
CC(C)c1nnc(SCC(=O)Nc2cccc(F)c2)n1C,i,i,nt,nt,nt
N#Cc1sc2nc(C3CC3)cc(-c3ccccc3)c2c1N,i,83,i,i,+
CCc1ccc(OCc2n[nH]c(=S)n2C(C)CCCC(C)C)cc1 (configuration not stated),i,69,i,i,+
CSc1nc(-c2ccc(Cl)cc2)nn1S(=O)(=O)c1ccccc1,i,85,i,i,+
CCOC(=O)C1CCCN(C(=O)c2ccc(C)cc2O)C1 (configuration not stated),i,66,i,i,i
Cc1[nH]c2ccccc2c1-c1nc(N)sc1C,nt,nt,i,i,nt
CN(C)C(=O)Cn1nc(C(F)(F)F)c2cccn2c1=O,i,i,nt,nt,nt
Cc1cccc(Nc2nc3c(c(=O)[nH]c(=O)n3C)n2CCO)c1,i,i,nt,nt,nt
C[C@H]1CC[C@@H](C(C)(C)O)CC2=C1CC[C@@H]2C,i,i,nt,nt,i
CCOC(=O)c1ccccc1NC(=O)CSc1ncc(C(=O)OCC)c(N)n1,i,65!,i,i,i
O=c1oc2c3c4c(cc2c(C(F)(F)F)c1CCN1CCOCC1)CCCN4CCC3,i,73,i,i,i
CC(CC(=O)O)(CC(=O)O)C(=O)O,i,i,nt,nt,i
Cc1cccc(OCc2n[nH]c(=S)n2Cc2ccccc2)c1,i,i,i,i,i
Cc1nnc(SCC(=O)Nc2ccc(N(C)C)cc2)s1,i,i,nt,nt,nt
Cc1cc(-c2cncnc2C2CCN(C(=O)c3cnn(C(C)C)c3)CC2)on1,nt,i,nt,nt,nt
C=CCOc1ccccc1CNc1ccccc1C,i,81,i,i,+
COc1ccc(C(=O)c2cnc3ccccc3c2-c2ccccc2)cc1,i,92,i,i,+
Cc1c(F)cccc1NC(=O)CCCCCC1NC(=O)NC1C (configuration not stated),i,77,i,i,i
c1ccc(C2=Nc3ccccc3NC(c3ccccc3)C2)cc1 (configuration not stated),i,65,i,i,+
CCc1cc2cccc(C)c2nc1SCC(=O)Nc1ccc(N2CCOCC2)cc1,i,i,nt,nt,nt
C=CCSc1nc2ccsc2c(=O)n1-c1ccccc1,i,68,i,i,i
O=C(Cc1ccc(Br)cc1)Nc1ccccc1Sc1ccccc1,i,68,i,i,+
COc1ccc([C@@H]2C[C@H](OC(=O)c3cnn(C)c3C)C(=O)N2C)cc1,i,i,nt,nt,nt
SMILES,EP2 antag,EP2 modulator,CHT PAM,CHT inh,EP2 cAMP induct
CCOc1cccc(CNc2ccc(O)cc2)c1OCc1ccccc1Cl,i,84,i,i,+
C=CCNC(=O)CN1CCN(c2cccc(C(F)(F)F)c2)CC1,i,i,nt,nt,nt
Cc1ccc(N2CC(C(=O)N3CCC(n4nnc5cccnc54)CC3)CC2=O)cc1C (configuration not stated),nt,i,nt,nt,nt
Cc1cccc(/C=C/c2nc3ccccc3c(=O)n2Cc2ccccc2)c1,i,69,i,i,+
COc1ccc(C(C(=O)NC2CCCC2)N(Cc2ccccc2)C(=O)c2nsc(Cl)c2Cl)cc1 (configuration not stated),i,i,i,i,nt
CCC(=O)N(CC)c1nc(-c2cc(OC)ccc2OC)cs1,i,78,i,i,+
Cc1cccc(NC(=S)N(Cc2cc3cc4c(cc3[nH]c2=O)OCO4)C2CCCCC2)c1,i,i,nt,nt,nt
COc1cccc(C(=O)Oc2ccc(/C=N/Nc3ccc(C(=O)O)cc3)cc2OC)c1,nt,nt,i,i,nt
CCSc1nc2ccccc2n1Cc1ccccc1F,i,72,i,i,+
CCOc1ccc2[nH]c(=O)c(CN(CCCO)C(CC)c3nnnn3C(C)(C)C)cc2c1 (configuration not stated),i,i,nt,nt,nt
